About 6,200 (11%) of roughly 59,000 compounds were called active. Another 9% or so got no clear call; they are omitted. Cut-off read from the data, not from the text of the source: active = max dye-equivalent concentration above about 10 nM; inconclusive = mostly about 1.1 nM to 9.6 nM; inactive = weaker than that. Only a selection was taken, and actives are over-represented in it overall.

This test can be described thus: qHTS Assay for Spectroscopic Profiling in 4-MU Spectral Region. The note with it: compound autofluorescence, 340/450 nm, 4-MU equivalents; hits give high values. Summed up: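 Compounds in 100 mM Tris, pH 8.0, incubated 15 min at room temperature, then fluorescence read at 340 nm excitation/450 nm emission. Signal converted to 4-MU dye-equivalent concentration using an on-plate six-point 4-MU standard curve.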
A general note: qHTS replaces the single test concentration by a dilution series.
For `COc1ccc(CC(=O)Nc2nc3n(n2)C(c2ccccc2)CC(=O)N3)cc1OC` (configuration not stated), the max dye-equivalent concentration result is “inactive”.

Regarding `O=C(NCc1ccccn1)c1cc2ccccc2oc1=O`, the max dye-equivalent concentration was 22 nM (active).

In the case of `O=C(Nc1cccc(NC(=O)N2CCN(c3ccccc3)CC2)c1)N1CCN(c2ccccc2)CC1`, the max dye-equivalent concentration result is “inactive”.

For `O=C(NC1CCCCC1)c1ccc2c(=O)n(CC3CCCO3)c(=O)[nH]c2c1` (configuration not stated), the max dye-equivalent concentration was 16 nM (active). `CC(=O)c1ccc(N2C(=NC(=O)C(C)C)SC3CS(=O)(=O)CC32)cc1` (configuration not stated): the max dye-equivalent concentration entry is “inactive”. The result for `O=C(O)CSCc1nc2ccccc2s1` reads “inactive”; that for `COC(=O)c1cc(NC(=O)CN2CCC(C(N)=O)(N3CCCCC3)CC2)cc(C(=O)OC)c1`, “inactive”; that for `Cc1c(NC(=O)c2coc(=O)c(Br)c2)c(=O)n(-c2ccccc2)n1C`, 190 nM (active). The result for `CC(=O)Nc1ccn(Cc2c(F)cccc2Cl)n1` reads “inactive”.

Regarding `O=C(Nc1cccnc1)c1ccc2c(c1)OCO2`, the max dye-equivalent concentration result was “inactive”. The result for `Cc1cccn2c(=O)c3cc(C#N)c(=NC(=O)c4cccnc4)n(CC4CCCO4)c3nc12` (configuration not stated) reads 3400 nM (active). To `O=C(Cn1c(=O)sc2ccccc21)Nc1ccc2c(c1)OCCO2` belongs “inactive”; to `O=S(=O)(c1cccs1)N1CCN(Cc2ccccc2)CC1`, “inactive”. As to `Nc1ncc(-c2cc3ccccc3oc2=O)s1`, the max dye-equivalent concentration entry is “inactive”.

As for `CC1(C)SC2c3ccccc3C(=O)N2[C@@H]1C(=O)NCc1ccco1` (some centres not stated), the max dye-equivalent concentration result was “inactive”. To `O=C(CSC1=Nc2ccccc2C2=NC(c3ccccc3)C(=O)N12)NCC1CCCO1` (configuration not stated) belongs 750 nM (active); to `CC(C)NC[C@H](O)c1ccc2ccccc2c1`, “inactive”; to `CC1(C)C(=O)C2(CCCCC2)C(=O)OC1c1cccs1` (configuration not stated), “inactive”. To `CCCCOc1ccc(-c2ncc(C(=O)OCC)c(N)n2)cc1` belongs “inactive”. The result for `CC(C)(C)n1nnnc1C(c1cccs1)N(Cc1cccnc1)CC1CCCO1` (configuration not stated) reads “inactive”; that for `Cc1cc(C)c(C)c(S(=O)(=O)Nc2ccc(O)cc2)c1C`, “inactive”.

For the compound `CS(=O)(=O)N(CC(=O)N1CCN(c2cccc(Cl)c2)CC1)c1ccccc1`, the max dye-equivalent concentration result is “inactive”. For `C/C=C1\C(=O)C[C@@H]2[C@@H]3CCC4=CC(=O)CC[C@@]4(C)[C@H]3CC[C@@]12C`, the max dye-equivalent concentration is 12 nM (active). The result for `CC1(C)CC(=O)c2sc(N)nc2C1` reads “inactive”; that for `O=C(OC1CCOC1=O)c1ccc(-c2nc3ccccc3s2)s1` (configuration not stated), 550 nM (active); that for `COc1ccc(S(=O)(=O)Nc2ccc3c(c2)OCO3)cc1Cl`, “inactive”. To `COC(=O)Nc1ncc(CN2C(=O)c3ccccc3C2=O)s1` belongs “inactive”.

The record behind these values is PubChem BioAssay AID589 (National Center for Advancing Translational Sciences (NCATS), 2007).
